Here are results for 13 compounds from the supplement of paper PMC6522484.

± gives the standard deviation of the averaged measurements.

The test system of assay [1] is DLD1. Description: cell viability (CellTiter-Glo) relative to plate median (fraction of plate median); higher = more viable cells. To be noted: 5 µM; treatment time 24 h; reporter: 7TFP. An outline of the steps:
(§1)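 Library compounds were added at a final concentration of 5 µM for 24 h to colorectal cancer cells stably transduced with a lentiviral TCF/Wnt firefly luciferase reporter. Reported values are firefly luciferase or CellTiterGlo luminescence, normalised per well to the plate median. Each value averages two independent replicates.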
On the technique in general: ATP-based viability assays read luminescence as a measure of living cells.

For assay [2], the system named is HCT116. Described as above. The following applies: 5 µM; treatment time 24 h; reporter: TCF4/Wnt. Put shortly:
as §1

Assay [3] deals with SW480. The assay is described as above. To be noted: 5 µM; treatment time 24 h; reporter: 7TFP. Put shortly:
as §1

Assay [4] relates to DLD1. Description: TCF/Wnt firefly luciferase reporter signal relative to plate median (fraction of plate median); higher = higher Wnt reporter signal. The following applies: 5 µM; treatment time 24 h; reporter: 7TFP. An outline of the steps:
as §1
A general note: Reporter assays use an easily measured gene product as a stand-in for the process of interest.

The test system of assay [5] is SW480. The description is as above. The following applies: 5 µM; treatment time 24 h; reporter: 7TFP. Put shortly:
as §1

For assay [6], the system named is DLD1. The experiment in a line: cell viability (CellTiter-Glo) relative to plate median (fraction of plate median); higher = more viable cells. The following applies: 10 µM, treatment time 24 h. An outline of the steps:
(§2)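 Reporter and viability luminescence were measured in colorectal cancer cells stably carrying lentiviral TCF/Wnt firefly luciferase reporters. The cells were exposed to kinase inhibitor library compounds at a final 10 µM for 24 h, starting 24 h after seeding in 384-well plates. Each well was normalised to the plate median (webcellHTS2, additive, no log transformation), and two independent replicates were averaged.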

Assay [7] has as its system HCT116. Described as above. The following applies: 10 µM; treatment time 24 h; reporter: TCF4/Wnt. Put shortly: as §2
For assay [8], the system named is SW480. Described as above. The following applies: 10 µM; treatment time 24 h; reporter: 7TFP. Put shortly: as §2
The test system of assay [9] is DLD1. The experiment in a line: TCF/Wnt firefly luciferase reporter signal relative to plate median (fraction of plate median); higher = higher Wnt reporter signal. To be noted: 10 µM, treatment time 24 h. An outline of the steps: as §2
For assay [10], the system named is HCT116. Described as above. To be noted: 10 µM; treatment time 24 h; reporter: TCF4/Wnt. Put shortly:
as §2

For assay [11], the system named is SW480. Described as above. To be noted: 10 µM; treatment time 24 h; reporter: 7TFP. Put shortly:
as §2

With `CN(C)C(=S)SSC(=S)N(C)C`, the cell viability in the assay on DLD1 [1] was determined as 0.722 ± 0.25; in the assay on HCT116 [2] it was 0.363 ± 0.021; in the assay with SW480 [3], 0.997 ± 0.033. Besides, the “TCF/Wnt firefly luciferase reporter signal” value was found to be 0.686 ± 0.13 in the assay with DLD1 [4] and 0.508 ± 0.12 in the assay with SW480 [5].
For `Cn1cc(C2=C(c3cn(C4CCN(Cc5ccccn5)CC4)c4ccccc34)C(=O)NC2=O)c2ccccc21`, the cell viability stood at 0.854 ± 0.016 in the assay with DLD1 [6] (reporter: 7TFP), 0.931 ± 0.059 in the assay with DLD1 [6] (reporter: TCF4/Wnt), 1.08 ± 0.071 in the assay with HCT116 [7] and 0.931 ± 0.081 in the assay on SW480 [8]. Further, the “TCF/Wnt firefly luciferase reporter signal” value with DLD1 [9] (reporter: 7TFP) amounted to 1.98 ± 0.86; in the assay with DLD1 [9] (reporter: TCF4/Wnt) it was 1.38 ± 0.18; in the assay on HCT116 [10] it was 2.9 ± 0.54; with SW480 [11], 1.45 ± 0.17.
As for `Oc1ccc(Cl)cc1`, the cell viability was 1.06 ± 0.064 in the assay with DLD1 [1], 0.892 ± 0.025 in the assay on HCT116 [2] and 0.961 ± 0.04 in the assay with SW480 [3]. Also, the entries for the “TCF/Wnt firefly luciferase reporter signal” value in the assay with DLD1 [4] and with SW480 [5] were 1.03 ± 0.042 and 1.115 ± 0.0071, respectively.
As for `CC[C@@]1(O)C(=O)OCc2c1cc1n(c2=O)Cc2cc3ccccc3nc2-1`, the cell viability in the assay on DLD1 [1] turned out to be 0.91 ± 0.094; in the assay on HCT116 [2], 0.292 ± 0.067; with SW480 [3] it was 0.925 ± 0.041. In addition, the figures for the “TCF/Wnt firefly luciferase reporter signal” value with DLD1 [4] and in the assay with SW480 [5] were 1.01 ± 0.12 and 0.911 ± 0.016, respectively.
In the case of `Oc1cc(Cl)ccc1Oc1ccc(Cl)cc1Cl`, the cell viability is 0.936 ± 0.078 in the assay on DLD1 [1], 0.913 ± 0.011 in the assay on HCT116 [2] and 0.954 ± 0.021 with SW480 [3]. In addition, the “TCF/Wnt firefly luciferase reporter signal” value in the assay with DLD1 [4] was 0.983 ± 0.15; in the assay with SW480 [5], 0.893 ± 0.021.
Turning to `CN1CCc2cc3c(cc2C1O)OCO3` (stereo not drawn), the cell viability in the assay on DLD1 [1] turned out to be 1.01 ± 0.026; with HCT116 [2] it was 1.03 ± 0.047; with SW480 [3], 0.995 ± 0.021. The “TCF/Wnt firefly luciferase reporter signal” value stood at 0.956 ± 0.037 with DLD1 [4] and 0.942 ± 0.064 in the assay with SW480 [5].
Consider `C=C1C[C@@H]2[C@H](CC[C@]3(C)C(=O)CC[C@@H]23)[C@@]2(C)C=CC(=O)C=C12`, for which the cell viability is 1.03 ± 0.11 in the assay on DLD1 [1], 1.12 ± 0.05 in the assay with HCT116 [2] and 1.02 ± 0.031 with SW480 [3]. The “TCF/Wnt firefly luciferase reporter signal” value amounted to 0.961 ± 0.17 with DLD1 [4] and 1.02 ± 0.13 in the assay with SW480 [5].
For `CC(=O)O[C@@H]1[C@H]2CC[C@H]3[C@@](C)(O)[C@@H]4C[C@H](O)C(C)(C)[C@@]4(O)[C@H](O)C[C@@]13C[C@@]2(C)O` the same measures were 1.04 ± 0.014, 1.105 ± 0.0071, 1.09 ± 0.064, 1.04 ± 0.014 and 0.984 ± 0.19.
With `C[C@]12CC[C@H](O)CC1=CC[C@@H]1[C@@H]2CC[C@]2(C)C(=O)CC[C@@H]12`, the cell viability in the assay with DLD1 [1] was determined as 1.04; in the assay with HCT116 [2], 1.15 ± 0.021; in the assay with SW480 [3] it was 1.02 ± 0.021. Besides, the entries for the “TCF/Wnt firefly luciferase reporter signal” value in the assay with DLD1 [4] and in the assay on SW480 [5] were 1.04 ± 0.14 and 0.916 ± 0.026, respectively.
On to `COc1ccc2c(c1O)-c1c(OC)c(OC)cc3c1[C@H](C2)N(C)CC3`, for which the cell viability was found to be 0.993 ± 0.067 in the assay on DLD1 [1], 1.055 ± 0.0071 with HCT116 [2] and 1 ± 0.035 in the assay with SW480 [3]. The “TCF/Wnt firefly luciferase reporter signal” value in the assay with DLD1 [4] stood at 0.885 ± 0.089; in the assay with SW480 [5], 0.926 ± 0.012.
With `C[C@@H]1CC[C@@]2(OC1)O[C@H]1[C@@H](O)[C@H]3[C@@H]4CC[C@H]5C[C@@H](O[C@@H]6O[C@H](CO)[C@H](O[C@@H]7O[C@H](CO)[C@@H](O)[C@H](O[C@@H]8OC[C@@H](O)[C@H](O)[C@H]8O)[C@H]7O[C@@H]7O[C@H](CO)[C@H](O)[C@H](O[C@@H]8O[C@H](CO)[C@@H](O)[C@H](O)[C@H]8O)[C@H]7O)[C@H](O)[C@H]6O)[C@H](O)C[C@]5(C)[C@H]4CC[C@]3(C)[C@H]1[C@@H]2C`, the cell viability came to 1.02 ± 0.11 in the assay on DLD1 [1], 1.065 ± 0.0071 in the assay on HCT116 [2] and 1.035 ± 0.0071 in the assay with SW480 [3]. For the same compound, the “TCF/Wnt firefly luciferase reporter signal” value came to 0.986 ± 0.09 in the assay on DLD1 [4] and 1.095 ± 0.0071 in the assay on SW480 [5].
As for `CN(C)C(=O)Oc1cccc([N+](C)(C)C)c1`, the figures for the cell viability in the assay with DLD1 [1], in the assay on HCT116 [2] and in the assay on SW480 [3] were 1.06 ± 0.089, 0.979 ± 0.017 and 1.01 ± 0.017, respectively. Also, the “TCF/Wnt firefly luciferase reporter signal” value turned out to be 1.03 ± 0.15 in the assay with DLD1 [4] and 1.09 ± 0.021 in the assay with SW480 [5].
Turning to `O=c1c(O)c(-c2ccc(O)c(O)c2)oc2c(O)c(O)cc(O)c12`, the results for the cell viability in the assay with DLD1 [1], with HCT116 [2] and with SW480 [3] were 0.905 ± 0.12, 1.1 ± 0.085 and 0.9465 ± 0.00071, respectively. Besides, the “TCF/Wnt firefly luciferase reporter signal” value with DLD1 [4] was 0.9395 ± 0.0035; in the assay with SW480 [5], 0.916 ± 0.033.
